The list is not random: actives were taken first. Their share in the collection is about 6.6%.
RGS4 inhibitor: blocks human RGS4-accelerated GTP hydrolysis. Potency, µM (titrated, usually from 114 µM), inactives show at the top dose activity change, negative = inhibition, most hits filed as inhibitors. Transcreener GDP fluorescence polarization, RGS4-accelerated GTP hydrolysis. AID 504845. P49798. hit rate 0.039% among 390,000; also: % is scaled to controls: 0 for no effect and ±100 for the full control effect; nearly all actives have a fitted effect of over 75% in size
Target sequence (P49798 whole entry, looked up): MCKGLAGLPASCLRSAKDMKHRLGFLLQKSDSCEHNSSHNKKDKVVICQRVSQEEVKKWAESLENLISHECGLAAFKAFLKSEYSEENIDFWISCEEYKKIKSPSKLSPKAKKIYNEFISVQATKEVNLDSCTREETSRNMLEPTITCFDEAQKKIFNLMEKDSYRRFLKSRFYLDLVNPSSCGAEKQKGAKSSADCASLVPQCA
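MLSMR compounds (23 nl, pin-transferred) preincubated 10 min at room temperature with a 500nM (2x) first reagent, then RGS4 at 900nM (2x) plus Transcreener GDP mix added; fluorescence polarization (620/688 nm) read before and after 90 min at 30 °C.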
SW480 rereplic: inducers of DNA re-replication in SW480 colon cancer cells; AID 624297; hit rate 1.8% among 340,000; SW480 DNA re-replication, Hoechst DNA content imaging, 48 h; Potency, µM (titrated, usually from 46.1 µM), for inactives: top-dose re-replication activation, most hits filed as activators; also: % of control where 0% means no effect; nearly all actives have a fitted effect of over 55% in size
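Cells (250 per well) received 23 nL compound or DMSO by pin tool and were kept 48 hr at 37 C, 5% CO2. Nuclei were then stained with Hoechst for 40 min and scanned for DNA content.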
MCF10A rerep: DNA re-replication induction in MCF 10a cells; Potency, µM (titrated, usually from 46.1 µM), inactives show at the top dose activity, positive = re-replication, usual class: activators; MCF 10A DNA re-replication, Hoechst nuclear intensity, 48 h; AID 624296; hit rate 2.9% among 350,000; also: % of control where 0% means no effect; nearly all actives have a fitted effect of over 50% in size
PTAP TSG101 blk: blocks PTAP/TSG101 interaction to inhibit HIV-1 budding. Fluorescence polarization, FITC-PTAP peptide / Tsg101 binding. Potency, µM (titrated, usually from 115 µM), for the others: top-dose activity change, negative = inhibition, hits mostly inhibitors. 340,000 tested, under 10 active. AID 493005; active = well fitted inhibition curve with a large enough effect in the main read-out, with a control signal flat, not every such curve was filed as active; inconclusive = small, poorly fitted or top-dose-only effect, or effect the other way, or a change in a side signal; inactive = no such curve, though single readings can be large or run the other way; also: % of control where 0% means no effect
Target sequence (Q99816 whole entry, looked up): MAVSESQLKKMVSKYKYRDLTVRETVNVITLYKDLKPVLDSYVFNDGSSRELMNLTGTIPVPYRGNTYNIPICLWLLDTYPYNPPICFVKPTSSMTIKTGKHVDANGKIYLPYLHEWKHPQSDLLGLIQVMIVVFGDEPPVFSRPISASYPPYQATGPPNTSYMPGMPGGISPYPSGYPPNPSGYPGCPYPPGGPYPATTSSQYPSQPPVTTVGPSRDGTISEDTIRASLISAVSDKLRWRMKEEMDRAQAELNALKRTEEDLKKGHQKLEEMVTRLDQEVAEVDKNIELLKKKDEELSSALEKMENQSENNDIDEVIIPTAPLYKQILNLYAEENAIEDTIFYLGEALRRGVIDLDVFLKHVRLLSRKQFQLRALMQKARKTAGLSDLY
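Steps: Tsg101 binding domain dispensed (10 uM final), compounds pinned in DMSO, FITC-labeled PTAP-motif peptide added (50 nM final); after 20 min binding at room temperature, polarization measured.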
KB-V1 MDR tox: KB-V1 MDR subline cytotoxicity; KB-V1 MDR cells viability, CellTiter-Glo, 72 h; Potency, µM (titrated, usually from 46.1 µM), usual class: cytotoxic; hit rate 3.4% among 400,000; AID 1347076; also: % is scaled to controls: 0 for no effect and ±100 for the full control effect; nearly all actives have a fitted effect of over 60% in size
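Luminescent ATP read-out (CellTiter-Glo, 10 min) measures survival of drug-selected KB-V1 MDR cells after 72 h, 37 degrees C compound exposure. Medium: phenol-red-free DMEM, 10% FBS. Values from fitted concentration-response curves.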
KB-3-1 cytotox: kills parental KB-3-1 adenocarcinoma cells. Potency, µM (titrated, usually from 46.1 µM), actives largely listed as cytotoxic. AID 1347075. KB-3-1 viability, CellTiter-Glo ATP luminescence, 72 h. hit rate 1.4% among 400,000; also: % is scaled to controls: 0 for no effect and ±100 for the full control effect; nearly all actives have a fitted effect of over 60% in size
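Cytotoxicity measured as CellTiter-Glo luminescence after 72 h at 37 C. Compound titrations were pinned onto drug-naive KB-3-1 parental adenocarcinoma cells grown in DMEM with 10% FBS, and normalized data fitted to concentration-response curves.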
Starred values were filed as active, the others as inactive; i = inactive; ? = inconclusive; · = no result given; [ ] = another dose, or the depositor's remark. Unless noted, calls follow the shape of the dose curve; as a rule, active = well fitted curve in the direction sought with a large enough effect; inconclusive = small, poorly fitted or top-dose-only effect, or another doubt; inactive = no such curve, though single readings can be large; an effect the other way counts as inactive or inconclusive. Potency is read from the fitted curve at half-maximal effect.

SMILES | RGS4 inhibitor | SW480 rereplic | MCF10A rerep | PTAP TSG101 blk | KB-V1 MDR tox | KB-3-1 cytotox
Cc1ccc(C(=O)N2CCc3cc(CNC(=O)c4ccnn4C)ccc32)cc1 | 33% | · | · | · | · | ·
COc1ccc(N/C=C/C(=O)c2ccc(OC)c(OC)c2)cc1 | -19% | 12% | 21µM* | 0% | ? | i
Cc1ccc(N(C)C(CNS(=O)(=O)c2ccccc2)c2ccccc2)cc1 (configuration not stated) | 7% | · | · | · | i | i
Cc1ccc(C(=O)CN(Cc2ccccc2)C2=NCCS2)cc1 | -4% | 12% | 5% | -10% | 16µM* | i
CCOCCCNC(=O)CN1C(=O)/C(=C/c2ccccc2C)Sc2ccccc21 | -18% | ? | -2% | -4% | i | ?
CC12C=CC(=O)C=C1[C@@H](F)CC1C2C(O)CC2(C)C1CC[C@]2(O)C(=O)CO (some centres not stated) | · | -3% | 13% | · | · | ·
COc1ccc(S(=O)(=O)NCCc2c(C)nn(C)c2Oc2ccccc2)cc1 | 1% | 10% | 8% | -9% | ? | i
Cc1ccc(N(Cc2ccc([N+](=O)[O-])cc2)C(=O)c2ccco2)cc1C | 4% | 0% | -2% | -8% | 10µM* | i
CCN1C(=O)c2ccccc2Sc2ccc(NC(=O)Nc3cccc([N+](=O)[O-])c3C)cc21 | -11% | · | · | · | i | i
Nc1cc(=O)[nH]c(SCC(=O)N2N=C(c3ccc(Cl)cc3)CC2c2ccco2)n1 (configuration not stated) | -34% | 2% | ? | -1% | i | i
CCOc1cc(C(=O)N2CC(=O)Nc3ccc(C)cc3C2c2ccccc2)cc(OCC)c1OCC (configuration not stated) | -12% | · | · | · | ? | i
Cc1ccc(S(=O)(=O)Nc2ccc3c(c2)OCCO3)cc1 | -7% | -12% | 11% | -2% | 23µM* | ?
CCOc1ccc(N(CC(=O)NCc2ccc(F)cc2)C(=O)c2ccco2)cc1 | -18% | -2% | 8% | -4% | 16µM* | i
Cc1ccc(C2(c3ccc(C)cc3)CC2C(=O)Nc2ccc([N+](=O)[O-])cc2O)cc1 (configuration not stated) | ? | 19% | ? | -6% | 15µM* | ?
COC(=O)c1nn(Cc2ccccc2)c(=O)c2ccccc12 | 0% | -2% | 12% | -2% | 16µM* | i
O=C(NC(c1ccco1)c1cc(Cl)c2cccnc2c1O)c1cccs1 (configuration not stated) | · | · | · | · | ? | i
O=C1C(Cc2ccc(Br)cc2)SC(=Nc2ccccc2)N1c1ccccc1 (configuration not stated) | -1% | ? | ? | -13% | 21µM* | ?
COc1ccc(C2=NOC(C(=O)N3CCCc4ccccc43)C2)cc1 (configuration not stated) | -4% | -3% | ? | -3% | 13µM* | i
COc1cc(C(C[N+](=O)[O-])c2c(C)[nH]c3ccccc23)cc(OC)c1OC (configuration not stated) | -23% | -3% | -2% | -2% | ? | ?
Cc1ccc(NC(=O)c2cc(C(=O)c3cc(Cl)ccc3O)cn(-c3ccc(C)cc3)c2=O)cc1 | -16% | 16% | 11% | 4% | 18µM* | ?
O=C(Nc1ccccc1-c1ccccc1)c1ccccc1Br | 9% | 2% | 11% | -6% | ? | i
COc1cccc2sc(N(Cc3cccnc3)C(=O)C3CCCCC3)nc12 | -12% | · | · | · | · | ·
CC(C)c1nnc(NC(=O)Cc2ccccc2[N+](=O)[O-])s1 | 14% | -135% | ? | -1% | 23µM* | i
COc1ccccc1-[n+]1c(C)cc(/C=C2\Sc3ccccc3N2C)cc1C | -6% | 23µM* | ? | ? | 9.2µM* | 0.29µM*
COc1ccc(CCNC(=O)c2ccc3c(c2)N(Cc2ccccc2C)C(=O)c2ccccc2S3)cc1OC | 6% | · | · | · | · | ·
SMILES | RGS4 inhibitor | SW480 rereplic | MCF10A rerep | PTAP TSG101 blk | KB-V1 MDR tox | KB-3-1 cytotox
Cc1ccc(C(=O)Nc2cccc(C(=O)NCc3ccco3)c2)cc1 | -13% | 2% | 11% | -4% | i | 3.3µM*
Cc1nc(CC(=O)Nc2cccc(C)c2C)cs1 | 31% | · | · | · | · | ·
CCCN(CC(=O)Nc1ccccc1C)C(=O)CCl | -15% | 20% | ? | -1% | ? | 16µM*
COCCn1c(SCC(=O)Nc2ccccc2OC)nc2ccccc2c1=O | -5% | -25% | -42%[9.22 µM] | -2% | i | i
CCc1cc(C(=O)NC2CCCc3c2cnn3-c2ccc(F)cc2F)no1 (configuration not stated) | · | · | · | · | ? | 15µM*
CCCn1c2ccccc2c2nnc(SCCN3CCOCC3)nc21 | -11% | -1% | -2% | -5% | i | i
CC(C)CN(CC(C)C)c1nnc(NC(=O)Nc2cccc(C(F)(F)F)c2)s1 | 6% | · | · | · | ? | ?
C[C@@H]1C(c2cccc(Cl)c2)=NN(c2ccccc2)[C@H]1C(=O)N1CCOC1=O | -15% | 18µM* | ? | -2% | i | i
S=C(NCCc1ccccc1)Nc1ccc(Br)cc1 | 13% | -2% | ? | 0% | 18µM* | ?
CC(C)c1nnc(NC(=O)c2ccc3c(c2)OCO3)s1 | -36% | -26% | 0% | -1% | i | i
Nc1nonc1-n1nnc(C(=O)N/N=C/c2ccccc2)c1CN1CCc2ccccc21 | -4% | -10% | -4% | -2% | i | ?
COc1ccc(S(=O)(=O)N2c3ccccc3OCC2C(C)(C)C)cc1 (configuration not stated) | 23% | 1% | -4% | -5% | i | i
CN(C)/C=C/c1onc(-c2ccccc2Cl)c1C#N | 5% | 1% | 18µM* | -9% | i | i
CCOc1ccccc1C(=O)N1CCN(c2cccc(Cl)c2)CC1 | 1% | 0.41µM* | ? | -2% | i | i
CCOC(=O)C1=C(c2ccccc2)Nc2ncnn2C1c1ccc(C(=O)O)cc1 (configuration not stated) | 7% | -15% | -7% | -8% | i | i
O=C(Nc1ccccc1N1CCCCC1)c1cc(S(=O)(=O)N2CCOCC2)ccc1F | 6% | 16% | 12µM* | -8% | ? | ?
CCc1cccc(NC(=O)Cn2c(=O)n(Cc3ccccc3)c(=O)c3c(C)c(C(=O)N(C)C)sc32)c1 | 12% | · | · | · | i | i
COc1ccc(-n2ccnc(NCCc3ccc(S(N)(=O)=O)cc3)c2=O)cc1 | 25% | · | · | · | i | i

Bioassay records from PubChem.
